From PubChem
Hits are enriched below; roughly 12% of the tested compounds scored in any of these assays.
INS promoter inh: TRM-6 insulin promoter activity inhibition | 130,000 compounds, 0.9% hits | inhibition, % at 2 µM | AID 1273 | TRM-6 cells (human fetal islet line), insulin promoter-eGFP reporter, imaging; reporter expression induced with tamoxifen;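 active = inhibition above the mean plus 3 SD, with well images judged a real hit on visual review, cut at about 60% in these data, passing the limit was not always enough; inconclusive = inhibition over the cutoff but images rejected on review; inactive = inhibition not above the cutoff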
WT yeast gro inh: growth inhibition of WT yeast, mitochondrial fusion screen; mitochondrial fusion phenotypic screen, WT strain; inhibition, % at 10 µM; 190,000 compounds, 2.1% hits; in the data active = inhibition above about 58%; tested in S. cerevisiae
L major viab: inhibitors of Leishmania major promastigote growth. Leishmania major promastigotes, resazurin fluorescence viability. inhibition, % at 10 µM. 200,000 compounds, 9% hits. AID 1063; in the data active = inhibition above about 50%;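 also: promastigotes grown with compound for 44 hours at 28 °C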
Insulin prom up: MIN6 insulin promoter up-regulation | MIN6 insulin promoter-GFP reporter, high-content imaging; active compounds read high | z-score at 5 µM | 190,000 compounds, 0.3% hits;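 active = z-score above 3 at 5 µM with at least 500 cells counted in the well; inconclusive = wells under 500 cells, flagged as cytotoxic or low count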
Cl transport mod: modulates chloride dependent transport by human KCC2. Q9H2X9. KCC2 cells, thallium flux FluoZin-2 fluorescence. B-score of Tl+ flux slope (higher = more flux/activation; lower = inhibition) at 10 µM. 190,000 compounds, 2.2% hits. AID 1456;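 active = thallium flux slope and its plate-corrected score both differing from the plate sample mean at a set confidence after two filtering rounds, in either direction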;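 also: slope of fluorescence scaled to starting intensity during 10 to 20 s after thallium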
ROMK primary: modulators of human ROMK potassium channel; P48048; 130,000 compounds, 2% hits; B-score at 10 µM; Tet-inducible ROMK, thallium flux fluorescence; actives lie on both sides;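 active = signal ratio slope over the read window, or its plate-corrected B-score, at least 3 SD from the plate mean, either direction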;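 also: B-score of the F/F0 ratio slope over 7 to 12 s after thallium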
Target sequence (P48048 whole entry, looked up): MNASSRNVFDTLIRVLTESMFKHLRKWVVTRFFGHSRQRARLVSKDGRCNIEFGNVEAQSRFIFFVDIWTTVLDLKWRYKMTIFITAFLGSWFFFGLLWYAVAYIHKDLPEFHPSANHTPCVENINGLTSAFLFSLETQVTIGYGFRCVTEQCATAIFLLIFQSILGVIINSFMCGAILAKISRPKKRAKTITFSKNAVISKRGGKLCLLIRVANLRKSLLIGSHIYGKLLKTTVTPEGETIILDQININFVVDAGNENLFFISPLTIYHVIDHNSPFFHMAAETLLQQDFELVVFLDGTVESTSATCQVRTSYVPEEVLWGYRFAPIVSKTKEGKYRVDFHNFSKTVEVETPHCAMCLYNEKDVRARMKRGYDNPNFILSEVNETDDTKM
KCC2 secondary: KCC2 (human) modulation, secondary assay | shares compounds with Cl transport mod | HEK293-KCC2, thallium flux, FluoZin2 fluorescence; active compounds read high | normalised thallium flux (F/F0 slope) at 10 µM | 3,700 compounds, 15% hits | AID 1713;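 active = thallium flux slope above the same plate's solvent-only control mean plus 3 SD; inconclusive = the two replicate wells disagree; inactive = no significant difference from solvent-only control wells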
KCC2 bumet counter: thallium flux despite bumetanide block in KCC2 cells, secondary assay 3 | shares compounds with Cl transport mod | HEK293-KCC2 + bumetanide/ouabain, thallium flux FluoZin2; active compounds read high | normalized thallium flux at 10 µM | 3,700 compounds, 49% hits | AID 1714;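 active = thallium entry rate above the same plate's blocked-transporter control wells by more than 3 SD; inconclusive = the two repeat wells disagree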;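 also: raw slope of fluorescence over initial fluorescence between 10 and 20 s after thallium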
KCC2 sec2: confirmation of human KCC2 transport modulators; shares compounds with Cl transport mod; HEK293-KCC2, thallium flux FluoZin2 fluorescence; actives lie on both sides; F/F0 rise rate, 10–20 s post-thallium; normalized thallium flux at 10 µM; 3,700 compounds, 23% hits; AID 1715;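 active = thallium flux slope more than 3 SD above or below the plate's solvent-only control mean, mostly below; inconclusive = the two repeat wells disagreed; inactive = no significant shift from solvent-only controls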;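 also: raw slope with 0.1% DMSO as baseline and bumetanide as block control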
HEK293 Tl flux: counter-screen for KCC2 modulators: effect in parental HEK293 cells; shares compounds with Cl transport mod; thallium flux FluoZin2, ouabain; baseline-ratio fluorescence slope, 10–20 s after thallium; thallium flux rate (normalised fluorescence) at 10 µM; 3,700 compounds, 46% hits;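 active = thallium flux rate significantly above the same plate's solvent-only control wells, beyond their mean plus 3 SD; inconclusive = the two replicate wells gave conflicting results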
KCC2 retest ouab: KCC2 (human) modulation, ouabain retest; shares compounds with Cl transport mod; HEK293-KCC2, thallium flux FluoZin2 fluorescence; bidirectional: low = inhibitor, high = activator; raw Tl+ flux slope (below DMSO = inhibition, above = activation) at 10 µM; 3,700 compounds, 48% hits;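 active = thallium flux slope beyond 3 SD from same-plate DMSO control mean in most replicates, usually higher, sometimes lower; inconclusive = repeat tests gave conflicting results; inactive = no significant difference from controls in most replicates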;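 also: slope of initial-normalized fluorescence between seconds 10 and 20 after thallium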
HEK counter2: acts in parental HEK cells, second KCC2 counter-screen; shares compounds with Cl transport mod; HEK293 parental, thallium flux FluoZin-2 fluorescence slope; thallium flux slope at 10 µM; 3,700 compounds, 33% hits; AID 1718;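 active = thallium flux slope above the same plate's solvent-control mean plus 3 SD in both duplicate wells; inconclusive = duplicate wells that disagreed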;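 also: run without ouabain in cells lacking the KCC2 cotransporter; slope of fluorescence scaled to its starting value between 10 and 20 s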
ROMK retest: retested hit modulating human ROMK potassium channel | shares compounds with ROMK primary | ROMK thallium flux, fluorescence ratio; active compounds read low | normalized thallium flux (F/F0 slope) at 10 µM | 3,000 compounds, 54% hits | AID 1917;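 active = Flux at 10 µM at least 3 SD below or above vehicle control mean in one or both replicates; inconclusive = no clear call, values can overlap the other calls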
* = called active by the depositor; i = inactive; ? = inconclusive; . = no result given.

SMILES	INS promoter inh	WT yeast gro inh	L major viab	Insulin prom up	Cl transport mod	ROMK primary	KCC2 secondary	KCC2 bumet counter	KCC2 sec2	HEK293 Tl flux	KCC2 retest ouab	HEK counter2	others
Nc1ccccc1C(=O)OCC(=O)N1CCc2ccccc21	-46.4	-16.3	-3.8	-0.4	.	-0.429	0.00622	?	0.0302	?	0.0134*	0.0109
CCCCn1c(O)c(C(C)=NCCCN(CC)CC)c(=O)[nH]c1=O	36.4	9.2	8.2	-0.5	.	.	.	.	.	.	.	.
OC(CNC1CCCCCCC1)c1ccccc1 (configuration not stated)	.	-0.5	15.1	-0.8	-0.193	-0.0321	.	.	.	.	.	.
CCCCCCn1c(O)c(C=NC2CCN(Cc3ccccc3)CC2)c(=O)[nH]c1=O	25.8	16.9	54.1*	-0.22	.	0.0264	0.0184	0.00465	?	0.00697	0.0154	0.00956
CCC(=NCCCn1ccnc1)c1c(O)n(-c2ccc(OC)cc2)c(=O)[nH]c1=O	.	.	.	0.94	-0.114	-1.65	.	.	.	.	.	.
CCCCNC(=O)Nc1ccc(C(O)(C(=O)OCC)C(F)(F)F)cc1 (configuration not stated)	.	-7.7	-3.7	0.59	-4.73*	-0.595	0.00782	0.00685	0.0316	?	0.0221	0.00988
O=c1c2cc(Br)ccc2[nH]c(=S)n1-c1ccccc1	73.3*	-6.0	4.9	1.16	20.1*	0.388	0.00796	0.027*	0.0425*	0.0219*	0.0331*	0.0234*
Cc1ccc2c(c1)C1CN(C)CCC1N2C(=O)/C=C/c1ccc2c(c1)OCO2 (configuration not stated)	.	2.5	23.3	-0.61	-2.05	-0.435	.	.	.	.	.	.
COc1cccc(-c2nc(CS(=O)CC(=O)N3CCC4(CC3)OCCO4)c(C)o2)c1 (configuration not stated)	61.5	-1.2	-3.2	0.2	-5.47*	.	0.00707	0.00456	?	0.0066	0.0175	0.00973
CCc1n[nH]c(CCN)n1	.	.	.	-0.6	0.775	.	.	.	.	.	.	.
CCOc1ccc(CC2(CCc3ccncc3)C(=O)NC(=O)NC2=O)cc1	.	-9.6	-6.6	-0.24	-0.179	0.014	.	.	.	.	.	.
CN1C2CCC1/C(=C/c1ccccn1)C(=O)/C2=C\c1ccccn1	i	81.1*	100.5*	?	.	-3.78*	.	.	.	.	.	.	ROMK retest=0.0431*
CN(C)C(=O)Nc1cccc(OC(=O)N(C)C)c1	34.2	-0.7	-4.3	0.67	.	.	.	.	.	.	.	.	ROMK retest=0.0878
CC1(c2ccccc2)NCCN2C(=O)CSC21 (configuration not stated)	25.0	24.9	2.4	0.92	-2.26	-0.00926	0.0086	0.00614	0.0353	0.00455	0.02	0.0113
COc1ccc2[nH]cc(CCN(C)C)c2c1	.	-2.5	-1.7	0.59	0.909	1.94	.	.	.	.	.	.
O=c1[nH]c(=S)[nH]c(O)c1N=Nc1ccc(OC(F)F)cc1	.	13.3	-2.5	0.63	42.1*	0.846	?	0.0732*	0.0353	0.0106*	0.0692*	0.0111
O=c1c(C=NCc2cccs2)c(O)n(C2CCCCC2)c(=O)n1C1CCCCC1	31.2	-17.6	16.2	.	-3.01*	-1.03	?	0.00445	0.03	0.00719	0.0195	0.0103
CC(=NCc1ccc2c(c1)OCO2)c1c(O)n(Cc2ccccc2)c(=O)[nH]c1=O	.	.	.	0.2	-0.0667	.	.	.	.	.	.	.
O=C(Cn1cc(C(=O)c2ccccc2F)c2ccccc21)NC1CC1	-127.3	9.6	-8.9	-0.18	-0.812	0.681	.	.	.	.	.	.
CCCCn1c(O)c(/C(C)=N/NC(=O)Nc2ccccc2)c(=O)[nH]c1=O	.	.	.	0.57	0.618	.	.	.	.	.	.	.
Cc1c(N=Nc2c(O)n(Cc3ccccc3)c(=O)[nH]c2=O)c(=O)n(-c2ccccc2)n1C	-19.4	4.8	41.0	0.2	0.0312	0.805	.	.	.	.	.	.
CCn1ccnc1CN1CCCC(C(=O)c2cc(Cl)ccc2OC)C1 (configuration not stated)	.	4.3	11.1	0.2	-0.53	-1.89	.	.	.	.	.	.
O=c1[nH]c(=O)n(CCC2=CCCCC2)c(O)c1/C=N/N1CCOCC1	.	.	.	-0.33	0.341	.	.	.	.	.	.	.
O=c1c2ccccc2[nH]c(=S)n1-c1ccc(Br)cc1	.	8.1	11.3	-0.49	19.8*	-0.65	0.00639	0.0413*	0.0425*	0.0278*	0.0444*	0.0274*
O=C1NC(=O)C(=Cc2coc3ccccc3c2=O)C(=O)N1	8.1	9.9	1.2	0.79	-4.07*	-0.581	0.00584	0.00577*	?	0.00592*	0.0144*	0.00991
SMILES	INS promoter inh	WT yeast gro inh	L major viab	Insulin prom up	Cl transport mod	ROMK primary	KCC2 secondary	KCC2 bumet counter	KCC2 sec2	HEK293 Tl flux	KCC2 retest ouab	HEK counter2	others
O=C1N(CN2CCOCC2)c2ccccc2C1(O)c1c[nH]c2ccccc12 (configuration not stated)	27.3	8.8	-3.4	0.16	.	.	0.00908	?	0.0295	0.00737	0.0209	0.0105
CC(NC(C)(C)C)C(=O)c1cccc(Cl)c1 (configuration not stated)	-33.3	2.0	-6.8	.	7.67*	.	0.00579	0.00426	0.0285	0.00709	0.0177	0.00943
N=C1SCC(=O)N1Cc1ccccc1	43.8	-13.6	1.4	-0.92	0.856	-0.243	.	.	.	.	.	.
CN1CCN(Cc2nc3ccccc3n2C)CC1	.	-20.2	-8.1	-0.81	6.86*	.	0.00615	0.00473	?	0.00788	?	0.0109
CC(C)NS(=O)(=O)c1ccc(OCC(=O)N2CCN(Cc3ccccc3)CC2)c(Cl)c1	-355.6	-10.1	10.4	0.18	-1.16	-0.427	.	.	.	.	.	.
COc1cc2c(cc1OC)-c1c(OC)c(OC)cc3c1[C@H](C2)[N+](C)(C)CC3	-14.3	-8.1	-3.1	-0.09	3.08*	-0.245	0.00752	?	0.0295	0.00759	0.0183	0.0113
C=CCn1c(O)c(C=NC2CCN(Cc3ccccc3)CC2)c(=O)[nH]c1=O	.	.	.	-0.2	0.00673	-1.43	.	.	.	.	.	.
O=c1[nH]sc2cc(F)ccc12	-5.9	73.2*	77.5*	-0.94	1.64	-7.58*	.	.	.	.	.	.	ROMK retest=0.054*
